According to PubChem BioAssay (EPA / NIEHS):
Results filed as inconclusive are left out. Some structures have more than one record in an assay (separate samples or runs), and their calls can disagree. The source made the active and inactive calls. Rule for the calls: active = hit-call score of the fitted dose curve at least 0.9, where 1 is the maximum; inconclusive = response in the unintended direction; inactive = score below 0.9.

Columns and labels:
[1] = molecular target: guinea pig Sigma Receptor, Non-selective Binding, SIGMAR1 (gene 100135589) (UniProt Q60492); assay: NVS_OR_gSIGMA_NonSelective: NovaScreen (NVS) Nuclear Receptor Binding Assay for guinea pig Sigma Receptor, Non-selective Binding (AID 2283367)
Summary of the method: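 Test chemicals were screened in duplicate at 25 uM, then in concentration series if active, against radioligand binding to guinea pig brain membranes; filtration and scintillation counting at 1 h measured remaining bound ligand.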

[2] = test system: guinea pig Dopamine Transporter (DAT), gene 100714898; assay: NVS_TR_gDAT: NovaScreen (NVS) Transporter Assay for guinea pig Dopamine Transporter (DAT) (AID 2283369);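 note: active compounds lower bound radioligand signal relative to DMSO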
Summary of the method: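 Test chemicals were incubated 2 h with guinea pig striatal membranes and a radioligand; bound label was separated by filtration and counted. Screening ran at 25 uM, followed by concentration-response testing to a 50 uM maximum.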

[3] = molecular target: human Dopamine Transporter (DAT), SLC6A3 (gene 6531) (UniProt Q01959); assay: NVS_TR_hDAT: NovaScreen (NVS) Transporter Assay for human Dopamine Transporter (DAT) (AID 2283374);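 note: activity means loss of bound radioligand signal relative to DMSO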
Summary of the method: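 Extracted human SLC6A3 protein incubated 1 h with radioligand and test chemical; bound fraction separated on filters and counted. Single 25 uM duplicate screen preceded concentration-response follow-up; positive and negative controls on every plate.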

[4] = molecular target: human Norepinephrine Transporter (NET), SLC6A2 (gene 6530) (UniProt P23975); assay: NVS_TR_hNET: NovaScreen (NVS) Transporter Assay for human Norepinephrine Transporter (NET) (AID 2283377);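 note: cell-free membrane protein extracted from CHO cells expressing human NET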;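 for AC50: displacement of radioligand from human NET seen as loss of scintillation signal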
Summary of the method: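 In this cell-free binding screen, chemicals at 25 uM (duplicate) compete with a radioligand for CHO-derived human NET over 1 hour, with filter-based radiodetection.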

[5] = molecular target: Retinoic acid receptor RXR-alpha (Homo sapiens) (UniProt P19793); assay: OT_NURR1_NURR1RXRa_0480: Odyssey Thera (OT) 8-hour HEK293T Protein Complementation Assay for Nurr1/retinoid X receptor (RXR) (AID 2283385)
Summary of the method: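 Read-out: fluorescence from protein-fragment complementation between Nurr1 and RXRα in human HEK293T cells, 8 h after dosing. DMSO served as negative control; increased signal counted as activity.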

[6] = molecular target: Glucocorticoid receptor (Homo sapiens) (UniProt P04150); assay: NVS_NR_hGR: NovaScreen (NVS) Nuclear Receptor Binding Assay for human Glucocorticoid Receptor (GR) (AID 2283363);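 for AC50: activity is loss of specific radioligand binding signal relative to DMSO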
Summary of the method: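 Single-readout cell-free binding: radioligand plus extracted receptor, 16-hour dosing, filter radiodetection; 25 uM duplicate primary, concentration series secondary.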

[7] = molecular target: mouse Estrogen Receptor alpha (Era), Esr1 (gene 13982) (UniProt P19785); assay: NVS_NR_mERa: NovaScreen (NVS) Nuclear Receptor Binding Assay for mouse Estrogen Receptor alpha (Era) (AID 2283378);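 note: hit means loss of bound radioligand signal relative to DMSO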
Summary of the method: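 Test chemicals competed against a specific radioligand for binding to cell-free mouse Era. Duplicate wells at 25 uM were read 18 hours later by filter-based radiodetection, with loss of signal against DMSO scored as activity.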

[8] = molecular target: Estrogen receptor beta (Homo sapiens) (UniProt Q92731); assay: OT_ER_ERbERb_1440: Odyssey Thera (OT) 24-hour HEK293T Protein-Complementation Assay for Estrogen Receptor-beta/-beta Homodimer (AID 2283380);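 note: fluorescence gain from ER beta LBD homodimer complementation read by laser scanning cytometry; scored as signal increase over DMSO baseline for both agonists and antagonists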
Summary of the method: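 HEK293T cells stably expressing human ER-beta LBD (aa 310-547) PCA homodimer pair, dosed 24 h; formaldehyde-fixed, Draq5-stained. Readout: increase in nuclear (agonist) or nuclear plus cytoplasmic (antagonist) fluorescence intensity versus DMSO, gain-of-signal fitting.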

[9] = molecular target: Estrogen receptor (Homo sapiens) (UniProt P03372); assay: OT_ERa_GFPERaERE_0120: Odyssey Thera (OT) 2-hour HeLa Transcription Induction Assay for Estrogen Receptor (AID 2283382)
Summary of the method: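 Fluorescence microscopy read-out: inducible fluorescent protein reporter in HeLa cells, imaged 2 h post-dose. Signal increase over DMSO negative control fitted as single primary endpoint via high content image analysis.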

[10] = molecular target: Nuclear receptor subfamily 1 group I member 2 (Homo sapiens) (UniProt O75469); assay: NVS_NR_hPXR: NovaScreen (NVS) Nuclear Receptor Binding Assay for human Pregnane X Receptor (PXR) (AID 2283365);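 note: a drop in FRET signal versus DMSO baseline means the compound binds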
Summary of the method: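 Binding was measured by time-resolved fluorescence resonance energy transfer after a 2 h exposure of extracted human PXR protein without cells. Compounds were first tested at 25 uM in duplicate, with concentration series for actives; DMSO defined baseline.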

[11] = molecular target: human Adenosine Transporter (Adot), SLC29A1 (gene 2030) (UniProt Q99808); assay: NVS_TR_hAdoT: NovaScreen (NVS) Transporter Assay for human Adenosine Transporter (Adot) (AID 2283368)
Summary of the method: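 Binding displacement on U937 extracted protein, read 1 h post-dose by filtration and scintillation counting. Primary duplicate test at 25 uM, then singleton concentration series with 50 uM top; DMSO baseline.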

[12] = molecular target: Peroxisome proliferator-activated receptor gamma (Homo sapiens) (UniProt P37231); assay: NVS_NR_hPPARg: NovaScreen (NVS) Nuclear Receptor Binding Assay for human Peroxisome Proliferator-activated Receptor gamma (PPARg) (AID 2283370)
Summary of the method: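 Fluorescence polarization measures competitive binding to extracted PPARg in a cell-free format. Reading is taken at 2 h; activity is signal loss relative to DMSO. Screening at 25 uM in duplicate preceded confirmatory dose series.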

[13] = molecular target: Agonist Androgen Response Element (ARE), AR (gene 367) (UniProt P10275); assay: OT_AR_ARELUC_AG_1440: Odyssey Thera (OT) 24-hour CHO-K1 Luciferase Assay for Agonist Androgen Response Element (ARE) (AID 2283379)
Summary of the method: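 Luminescence increase above DMSO, read after a 24 h compound treatment of CHO-K1 cells expressing an androgen response element luciferase reporter, gives the single primary endpoint; concentration-response fitting used the positive direction.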

[14] = molecular target: Bile acid receptor (Homo sapiens) (UniProt Q96RI1); assay: OT_FXR_FXRSRC1_0480: Odyssey Thera (OT) 8-hour HEK293T Protein-Complementation Assay for Farnesoid X receptor/SRC-1 Co-activator (AID 2283383)
Summary of the method: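 Fluorescence intensity read-out, 8 h post-dose, HEK293T protein-fragment complementation; FXR bait and SRC-1 prey each linked to reporter fragments. Activity scored as signal increase over DMSO negative control.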

[15] = molecular target: human Serotonin Transporter (SERT), SLC6A4 (gene 6532) (UniProt P31645); assay: NVS_TR_hSERT: NovaScreen (NVS) Transporter Assay for human Serotonin Transporter (SERT) (AID 2283372)
Summary of the method: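 Human platelet membrane preparation; displacement of radioligand from serotonin transporter measured after 1 h by filtration and scintillation counting. Single 25 uM duplicate screen, then concentration series for actives, with DMSO as negative baseline.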

[16] = molecular target: Bile acid receptor (Homo sapiens) (UniProt Q96RI1); assay: OT_FXR_FXRSRC1_1440: Odyssey Thera (OT) 24-hour HEK293T Protein-Complementation Assay for Farnesoid X receptor/SRC-1 Co-activator (AID 2283384)
Summary of the method: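 Fluorescence readout, 24 h post-dose, HEK293T; FXR and SRC-1 fused to complementary reporter fragments, association reconstitutes signal. Positive-direction fit vs DMSO baseline.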

[17] = molecular target: rat Androgen Receptor (AR), Ar (gene 24208) (UniProt P15207); assay: NVS_NR_rAR: NovaScreen (NVS) Nuclear Receptor Binding Assay for rat Androgen Receptor (AR) (AID 2283366)
Summary of the method: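 Actives from a duplicate single-concentration (25 uM) primary run went on to concentration series. Displacement of radioligand was counted by filtration and scintillation, 18 h post-dose, using prostate extracts from testosterone-pretreated rats, with DMSO as baseline.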

[18] = test system: rat Norepinephrine Transporter (NET), gene 83511; assay: NVS_TR_rNET: NovaScreen (NVS) Transporter Assay for rat Norepinephrine Transporter (NET) (AID 2283373)
Summary of the method: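 Competitive radioligand displacement at the rat NET using forebrain membrane preparations, 1 h incubation, filter-based scintillation readout. Primary testing in duplicate at a single 25 uM concentration; confirmed actives retested across concentrations.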

[19] = molecular target: rat Serotonin Transporter (SERT), Slc6a4 (gene 25553) (UniProt P31652); assay: NVS_TR_rSERT: NovaScreen (NVS) Transporter Assay for rat Serotonin Transporter (SERT) (AID 2283375)
Summary of the method: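 Steps: rat forebrain membranes dosed with chemical (25 uM duplicate primary; concentration series for actives); 1 h incubation; labelled ligand bound, filtered, counted by scintillation. Activity scored as signal loss vs DMSO.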

Sequence of Nuclear receptor subfamily 1 group I member 2 (Homo sapiens) (O75469 whole entry, looked up): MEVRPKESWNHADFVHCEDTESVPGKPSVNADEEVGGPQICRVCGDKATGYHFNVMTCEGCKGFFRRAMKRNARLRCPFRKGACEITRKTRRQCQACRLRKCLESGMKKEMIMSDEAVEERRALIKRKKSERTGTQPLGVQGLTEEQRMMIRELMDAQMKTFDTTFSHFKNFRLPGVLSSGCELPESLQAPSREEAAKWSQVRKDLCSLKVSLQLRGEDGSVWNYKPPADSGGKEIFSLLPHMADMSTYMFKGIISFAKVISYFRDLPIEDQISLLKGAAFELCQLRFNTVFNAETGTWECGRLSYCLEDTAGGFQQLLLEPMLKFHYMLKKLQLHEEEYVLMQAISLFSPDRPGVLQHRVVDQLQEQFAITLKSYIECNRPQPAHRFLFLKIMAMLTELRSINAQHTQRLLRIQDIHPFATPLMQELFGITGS
Sequence of Retinoic acid receptor RXR-alpha (Homo sapiens) (P19793 whole entry, looked up, the tested form may be a part): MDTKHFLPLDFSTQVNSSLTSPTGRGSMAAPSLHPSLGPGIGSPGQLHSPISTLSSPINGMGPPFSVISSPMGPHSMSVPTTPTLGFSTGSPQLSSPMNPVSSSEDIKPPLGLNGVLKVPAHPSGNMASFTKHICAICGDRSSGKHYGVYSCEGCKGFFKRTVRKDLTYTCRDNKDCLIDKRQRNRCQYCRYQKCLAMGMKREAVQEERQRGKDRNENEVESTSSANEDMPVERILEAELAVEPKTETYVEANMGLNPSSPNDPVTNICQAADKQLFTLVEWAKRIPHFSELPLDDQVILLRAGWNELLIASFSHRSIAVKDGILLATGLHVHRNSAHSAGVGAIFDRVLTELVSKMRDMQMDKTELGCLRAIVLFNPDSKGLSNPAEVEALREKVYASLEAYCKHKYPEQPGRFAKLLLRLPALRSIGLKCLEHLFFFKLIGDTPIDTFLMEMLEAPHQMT
Sequence of human Norepinephrine Transporter (NET), SLC6A2 (gene 6530) (P23975 whole entry, looked up): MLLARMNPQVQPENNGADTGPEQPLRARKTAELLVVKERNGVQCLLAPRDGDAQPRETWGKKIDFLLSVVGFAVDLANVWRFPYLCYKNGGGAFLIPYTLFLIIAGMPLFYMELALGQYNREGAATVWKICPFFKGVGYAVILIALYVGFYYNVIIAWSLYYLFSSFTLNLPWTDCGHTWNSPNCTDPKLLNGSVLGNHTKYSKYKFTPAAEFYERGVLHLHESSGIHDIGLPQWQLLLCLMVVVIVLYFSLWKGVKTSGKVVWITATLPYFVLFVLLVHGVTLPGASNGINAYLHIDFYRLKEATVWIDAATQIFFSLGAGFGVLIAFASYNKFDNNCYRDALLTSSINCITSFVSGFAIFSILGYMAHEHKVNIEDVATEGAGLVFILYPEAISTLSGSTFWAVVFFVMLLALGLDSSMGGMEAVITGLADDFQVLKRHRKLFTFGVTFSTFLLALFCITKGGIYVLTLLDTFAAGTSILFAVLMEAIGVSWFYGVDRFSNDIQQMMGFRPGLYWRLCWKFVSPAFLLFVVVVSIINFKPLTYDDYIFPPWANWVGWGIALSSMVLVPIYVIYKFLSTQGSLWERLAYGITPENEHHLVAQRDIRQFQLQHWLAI
Sequence of Bile acid receptor (Homo sapiens) (Q96RI1 whole entry, looked up, the tested form may be a part): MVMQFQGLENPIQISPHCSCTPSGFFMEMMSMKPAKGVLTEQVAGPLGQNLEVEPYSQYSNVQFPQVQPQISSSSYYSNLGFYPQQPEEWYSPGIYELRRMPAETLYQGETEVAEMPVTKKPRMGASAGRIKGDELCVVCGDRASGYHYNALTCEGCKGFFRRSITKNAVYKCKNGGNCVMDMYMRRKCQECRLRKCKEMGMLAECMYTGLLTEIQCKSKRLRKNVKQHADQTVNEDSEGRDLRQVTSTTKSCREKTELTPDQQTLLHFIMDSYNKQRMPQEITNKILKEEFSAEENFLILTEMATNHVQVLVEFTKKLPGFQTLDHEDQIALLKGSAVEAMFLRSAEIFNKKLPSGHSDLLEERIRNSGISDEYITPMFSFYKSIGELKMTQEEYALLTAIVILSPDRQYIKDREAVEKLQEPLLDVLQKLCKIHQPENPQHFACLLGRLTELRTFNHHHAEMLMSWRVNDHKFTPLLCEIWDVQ
Sequence of Estrogen receptor beta (Homo sapiens) (Q92731 whole entry, looked up, the tested form may be a part): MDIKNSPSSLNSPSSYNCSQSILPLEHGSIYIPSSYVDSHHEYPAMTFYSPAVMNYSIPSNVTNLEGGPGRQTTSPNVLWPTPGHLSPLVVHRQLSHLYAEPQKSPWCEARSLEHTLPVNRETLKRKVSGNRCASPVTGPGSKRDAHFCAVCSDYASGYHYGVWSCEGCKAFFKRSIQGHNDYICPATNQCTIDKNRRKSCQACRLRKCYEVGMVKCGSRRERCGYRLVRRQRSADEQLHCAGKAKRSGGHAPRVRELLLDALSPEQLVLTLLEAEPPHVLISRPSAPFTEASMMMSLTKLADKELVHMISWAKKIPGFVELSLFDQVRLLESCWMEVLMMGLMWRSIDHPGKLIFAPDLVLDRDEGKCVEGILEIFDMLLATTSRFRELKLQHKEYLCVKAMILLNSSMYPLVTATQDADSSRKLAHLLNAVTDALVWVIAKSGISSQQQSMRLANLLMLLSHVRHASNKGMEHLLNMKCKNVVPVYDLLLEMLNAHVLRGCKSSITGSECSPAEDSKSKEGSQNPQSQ
Sequence of human Dopamine Transporter (DAT), SLC6A3 (gene 6531) (Q01959 whole entry, looked up): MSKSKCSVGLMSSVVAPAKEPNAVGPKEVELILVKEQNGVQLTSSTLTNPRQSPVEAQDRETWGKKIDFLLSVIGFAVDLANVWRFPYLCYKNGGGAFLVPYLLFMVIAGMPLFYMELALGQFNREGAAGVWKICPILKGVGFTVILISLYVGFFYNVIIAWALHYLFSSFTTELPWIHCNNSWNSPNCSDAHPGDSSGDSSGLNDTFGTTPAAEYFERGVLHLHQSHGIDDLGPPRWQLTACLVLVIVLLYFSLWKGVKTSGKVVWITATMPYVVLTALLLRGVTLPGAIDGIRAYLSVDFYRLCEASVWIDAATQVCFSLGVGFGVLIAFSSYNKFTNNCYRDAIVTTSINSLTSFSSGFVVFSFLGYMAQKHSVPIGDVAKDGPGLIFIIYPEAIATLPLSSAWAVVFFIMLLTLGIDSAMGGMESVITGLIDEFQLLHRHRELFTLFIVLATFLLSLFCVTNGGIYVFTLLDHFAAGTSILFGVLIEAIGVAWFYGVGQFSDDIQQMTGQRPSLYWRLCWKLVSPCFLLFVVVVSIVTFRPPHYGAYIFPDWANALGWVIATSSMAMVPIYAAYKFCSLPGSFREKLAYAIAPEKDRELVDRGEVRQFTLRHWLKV
Sequence of Glucocorticoid receptor (Homo sapiens) (P04150 whole entry, looked up): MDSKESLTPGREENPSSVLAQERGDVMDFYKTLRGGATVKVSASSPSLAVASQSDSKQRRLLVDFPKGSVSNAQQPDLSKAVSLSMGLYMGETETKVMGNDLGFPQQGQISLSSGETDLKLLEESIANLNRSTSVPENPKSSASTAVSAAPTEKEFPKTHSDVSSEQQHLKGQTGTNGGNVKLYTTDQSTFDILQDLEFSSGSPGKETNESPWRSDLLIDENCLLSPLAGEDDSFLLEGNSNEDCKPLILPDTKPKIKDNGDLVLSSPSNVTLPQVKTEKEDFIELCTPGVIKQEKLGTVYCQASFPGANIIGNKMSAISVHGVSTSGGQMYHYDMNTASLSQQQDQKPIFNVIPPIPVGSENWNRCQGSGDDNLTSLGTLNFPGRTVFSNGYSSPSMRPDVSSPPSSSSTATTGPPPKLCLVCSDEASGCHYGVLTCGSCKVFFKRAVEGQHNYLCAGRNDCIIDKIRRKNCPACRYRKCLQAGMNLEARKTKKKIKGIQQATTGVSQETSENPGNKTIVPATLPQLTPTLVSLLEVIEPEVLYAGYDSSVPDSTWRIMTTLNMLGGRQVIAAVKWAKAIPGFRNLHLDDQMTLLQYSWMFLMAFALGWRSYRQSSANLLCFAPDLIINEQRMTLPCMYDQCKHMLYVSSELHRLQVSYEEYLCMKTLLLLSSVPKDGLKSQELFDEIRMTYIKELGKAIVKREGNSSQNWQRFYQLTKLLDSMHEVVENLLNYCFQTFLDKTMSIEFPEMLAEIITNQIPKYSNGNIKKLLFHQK
Sequence of Peroxisome proliferator-activated receptor gamma (Homo sapiens) (P37231 whole entry, looked up): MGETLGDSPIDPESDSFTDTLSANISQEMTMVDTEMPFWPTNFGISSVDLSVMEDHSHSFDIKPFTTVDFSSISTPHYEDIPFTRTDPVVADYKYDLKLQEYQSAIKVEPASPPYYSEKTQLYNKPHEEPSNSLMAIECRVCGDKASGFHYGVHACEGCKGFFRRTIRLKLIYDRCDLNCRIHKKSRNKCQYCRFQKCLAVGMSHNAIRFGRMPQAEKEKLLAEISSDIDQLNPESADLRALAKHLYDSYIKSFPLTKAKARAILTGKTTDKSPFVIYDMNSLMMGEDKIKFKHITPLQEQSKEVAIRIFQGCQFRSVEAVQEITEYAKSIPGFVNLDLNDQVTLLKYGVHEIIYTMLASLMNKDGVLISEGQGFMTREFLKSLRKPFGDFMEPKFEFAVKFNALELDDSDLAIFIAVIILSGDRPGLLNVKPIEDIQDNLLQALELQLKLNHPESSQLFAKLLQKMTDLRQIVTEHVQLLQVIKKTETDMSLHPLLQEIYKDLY
Sequence of Estrogen receptor (Homo sapiens) (P03372 whole entry, looked up): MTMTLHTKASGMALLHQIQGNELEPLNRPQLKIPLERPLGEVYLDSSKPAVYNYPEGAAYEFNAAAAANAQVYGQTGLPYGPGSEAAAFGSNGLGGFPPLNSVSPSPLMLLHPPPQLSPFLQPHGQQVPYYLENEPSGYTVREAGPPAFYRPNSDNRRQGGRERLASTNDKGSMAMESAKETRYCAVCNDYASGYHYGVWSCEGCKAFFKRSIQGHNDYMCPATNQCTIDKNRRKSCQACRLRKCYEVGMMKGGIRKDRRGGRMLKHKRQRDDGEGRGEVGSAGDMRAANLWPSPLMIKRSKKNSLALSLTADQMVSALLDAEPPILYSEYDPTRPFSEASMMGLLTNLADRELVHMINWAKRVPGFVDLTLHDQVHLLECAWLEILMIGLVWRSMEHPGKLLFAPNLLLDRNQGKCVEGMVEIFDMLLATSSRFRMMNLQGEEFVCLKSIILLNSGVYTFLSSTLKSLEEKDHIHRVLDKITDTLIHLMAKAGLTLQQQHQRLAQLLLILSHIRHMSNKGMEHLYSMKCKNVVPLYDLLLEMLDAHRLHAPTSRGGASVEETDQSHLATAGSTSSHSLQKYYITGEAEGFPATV

CC(C)(C)C(O)(CCc1ccc(Cl)cc1)Cn1cncn1 (stereo unspecified)
outcome [1]: inactive
AC50 [2]: 8.79 µM (active)
AC50 [3]: 4.04 µM (active)
AC50 [4]: 14.3 µM (active)
outcome [5]: inactive

CCCCCOC(=O)c1ccccc1C(=O)OCCCCC
outcome [6]: inactive
outcome [2]: inactive
outcome [7]: inactive
outcome [8]: inactive
AC50 [9]: 12.1 µM (active)
outcome [5]: inactive

CCNS(=O)(=O)C(F)(F)C(F)(F)C(F)(F)C(F)(F)C(F)(F)C(F)(F)C(F)(F)C(F)(F)F
outcome [10]: inactive
outcome [11]: inactive
outcome [12]: inactive
outcome [13]: inactive
outcome [14]: inactive
outcome [5]: inactive

O=[N+]([O-])c1ccc(Oc2ccc(Cl)cc2Cl)cc1
outcome [6]: inactive
outcome [2]: inactive
outcome [15]: inactive
outcome [8]: inactive
AC50 [5]: 75.3 µM (active)
outcome [5]: inactive

OCCOCCO
outcome [10]: inactive
outcome [8]: inactive
outcome [9]: inactive
outcome [16]: inactive
outcome [5]: inactive

Cc1cc(N=Nc2ccccc2C)ccc1N
outcome [17]: inactive
outcome [12]: inactive
AC50 [3]: 17.4 µM (active)
AC50 [4]: 12.4 µM (active)
AC50 [8]: 12.2 µM (active)
outcome [14]: inactive
outcome [5]: inactive

Oc1ccc2ccc3cccc4ccc1c2c34
AC50 [6]: 4.96 µM (active)
AC50 [8]: 12 µM (active)
outcome [5]: inactive

O=[N+]([O-])C(Br)(CO)CO
AC50 [11]: 25 µM (active)
outcome [12]: inactive
outcome [4]: inactive
outcome [8]: inactive

CC(C)(C)OOC(=O)c1ccccc1
outcome [10]: inactive
outcome [12]: inactive
outcome [4]: inactive
outcome [8]: inactive

Cn1cc(-c2ccccc2)c(=O)c(-c2cccc(C(F)(F)F)c2)c1
outcome [6]: inactive
outcome [12]: inactive
outcome [15]: inactive
AC50 [3]: 16.5 µM (active)
outcome [9]: inactive
outcome [5]: inactive

O=C(N[C@H](c1ccccc1)[C@@H]1CN2CCC1CC2)c1c(Cl)ccc(C(F)(F)F)c1Cl
AC50 [1]: 22.3 µM (active)
AC50 [2]: 29.9 µM (active)
AC50 [15]: 1.52 µM (active)
AC50 [18]: 26.4 µM (active)
AC50 [3]: 23.1 µM (active)
AC50 [19]: 0.359 µM (active)
AC50 [4]: 13.3 µM (active)
outcome [8]: inactive
outcome [14]: inactive
